V-ATPase pH: regulators of yeast V-ATPase proton pumping, primary screen, pHLuorin cytosolic pH fluorescence; response, % at 10 µM; S. cerevisiae; 350,000 compounds, 0.37% hits; in the data active = response mostly above about 7.3%, no sharp cut-off; inactive = mostly below about 5.4%; note: actives read high
NALP1 yeast inh: NALP1 inflammasome inhibitors in reconstituted yeast, colorimetric, S. cerevisiae, triplicate retest; S. cerevisiae NALP1/ASC/caspase-1 growth, X-gal OD620, 72 h; inhibition, % at 10 µM; 280,000 compounds, 0.61% hits; AID 2071, 2009; in the data active = inhibition mostly above about 24%, no sharp cut-off; inactive = mostly below about 32%
tim10-1 inh: growth inhibitors of tim10-1 mutant yeast, primary screen, luminescence, uHTS; inhibition, % at 20 µM; 330,000 compounds, 2.2% hits; AID 463190, 2010; S. cerevisiae tim10-1 ts strain growth, BacTiter-Glo, 24 h;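 active = inhibition of at least 40%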;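 note: mutant grown at 25 °C; 0% = DMSO wells with yeast and 100% = wells holding no yeast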
TIM10 inh: growth inhibitors of isogenic TIM10 control yeast, primary screen, counter-screen for tim10-1 yeast inhibitor project, luminescence, uHTS. 330,000 compounds, 1.4% hits. inhibition, % at 10 µM. AID 463195, 2010. S. cerevisiae TIM10 strain growth, BacTiter-Glo luminescence, 24 h;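 active = inhibition of 40% or more at the single tested concentration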;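 note: wild-type TIM10 isogenic control strain grown at permissive 25 °C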
NLRP3 yeast inh: NALP3 inflammasome inhibitors in reconstituted yeast, primary screen, luminescence, uHTS; Yeast reconstituted NLRP3/ASC/caspase-1, beta-gal luminescence, 24 h; inhibition, % at 10 µM; 330,000 compounds, 0.39% hits; AID 2825, 2010;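 active = inhibition of 50% or more; inactive = inhibition below 50%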;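 note: plate controls were induced DMSO wells for no effect and uninduced yeast grown without galactose for full effect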
tim23-1 inh: growth inhibitors of tim23-1 mutant yeast, primary screen, luminescence, uHTS | S. cerevisiae tim23-1 growth, BacTiter-Glo luminescence, 24 h | inhibition, % at 20 µM | 330,000 compounds, 1.3% hits;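 active = growth inhibition of the mutant yeast at or above 50%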;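 note: temperature-sensitive mutant grown at 25 °C; plate controls were DMSO-treated mutant yeast for no effect and medium wells lacking yeast for full effect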
An asterisk follows results filed as active; x = not tested or not shown. A selection: hits, their analogues and other compounds. The true share with any hit is near 4.2%.

SMILES	V-ATPase pH	NALP1 yeast inh	tim10-1 inh	TIM10 inh	NLRP3 yeast inh	tim23-1 inh
CSc1ccc(/C=C/C(=O)c2ccc(O)cc2)cc1	2.4	58.8*	-8.6	18.6	41.3	12.5
Cc1c(CBr)[n+](=O)c2c(n1[O-])C(Br)CCC2Br (stereo unspecified)	-6.0	41.5*	1.6	-2.7	21.7	-2.8
Cc1ccccc1NC(=S)N(Cc1cccs1)C1CCCC1	0.5	5.1	34.7	14.9	-1.9	34.8
O=S(=O)(c1ccc(Cl)s1)N1CCC(Cc2ccccc2)CC1	15.4	40.4*	21.0	22.8	8.8	17.1
CNC(=O)c1c(Cl)cnn1-c1ccc(C)cc1	-1.5	8.0	3.0	8.6	-4.1	1.3
C=C(C)CNC(=S)NN=C1c2ccccc2-c2ccccc21	1.4	-17.5	31.1	19.4	25.2	32.4
COc1ccc(Cl)cc1NCCC(O)c1ccc(F)cc1 (stereo unspecified)	1.6	-17.0	15.1	6.0	7.4	17.8
O=C(/C=C/c1ccccc1F)N1CCN(c2ccccn2)CC1	5.1	18.4	29.2	16.9	7.0	24.3
Clc1ccsc1-c1ccc2ccccc2n1	-1.0	43.8*	19.1	-13.8	11.0	9.2
COc1ccc(O)c(/C=N/c2nc3ccccc3n2C)c1	11.8*	33.1*	2.6	-6.1	21.6	16.9
C/C(=N\Nc1ncnc2sc(C)c(C)c12)c1ccccn1	69.6*	-3.8	-1.1	14.3	23.4	26.6
CCN1C[C@@H]2[C@@H]3C(=O)N(Cc4ccccc4)C(=O)[C@@H]3[C@](C)(C(=O)OC)N2C1=NC1CCCCC1	-2.9	x	-4.1	-19.6	x	7.8
CCOc1ccc(CN(C)c2nc(-c3cccnc3)nc3ccccc23)cc1OC	15.7*	-2.5	1.3	2.0	35.6	35.5
CCC(=O)NC(c1ccccc1)c1nc2ccccc2[nH]1 (stereo unspecified)	-4.5	25.0*	6.2	8.9	-2.2	-0.2
Cc1cc2ncn(/N=C/c3ccc([N+](=O)[O-])s3)c2cc1C	2.0	59.2*	x	x	x	x
O=C(CSc1cccc[n+]1[O-])Nc1cc2c(cc1Cl)C(=O)c1ccccc1C2=O	0.2	54.8*	x	x	x	x
CCN1CCN(c2nnc(-c3ccc(C)cc3)c3ccccc23)CC1	-2.6	17.7	2.2	-0.5	13.9	0.0
O=C(CCc1ccccc1)NNC(=S)NC(=O)c1ccccc1	0.9	-1.0	-40.4	13.1	31.4	-7.2
COc1ccc(-c2cc(N3CCCC3)n3ncnc3n2)cc1	-2.2	11.2	29.3	19.2	10.6	30.6
Fc1ccc(-c2csc(N3CCC(c4ccccc4)C3)n2)cc1 (stereo unspecified)	-3.8	31.6*	14.2	10.8	2.6	-2.0
CC(=O)Oc1ccc(N(C(C)=O)S(=O)(=O)c2ccc(Cl)cc2)c2ccccc12	18.3*	10.3	14.5	14.7	2.9	23.5
Fc1cc(F)c2nc(N3CCCCC3)sc2c1	1.3	5.4	1.4	4.5	15.5	12.9
CCOc1ccccc1N1CCN(S(=O)(=O)c2ccc3c4c(cccc24)C(=O)N3)CC1	1.9	13.6	20.0	14.6	18.6	6.1
O=C(O)c1cccc(CSc2n[nH]c(-c3ccc(Cl)cc3Cl)n2)c1	1.4	53.1*	-6.6	-2.9	10.2	7.9
CNC(=O)c1ccccc1S(=O)(=O)c1ccccc1C#N	2.9	28.0*	10.7	1.8	5.9	13.1
SMILES	V-ATPase pH	NALP1 yeast inh	tim10-1 inh	TIM10 inh	NLRP3 yeast inh	tim23-1 inh
CC/C(O)=C(/C#N)c1nnc2n1CCCCC2	4.8	-50.0	-9.0	-8.5	4.9	-20.0
COc1cc(NC(=O)Cc2ccc(Cl)cc2)ccc1NC(=O)c1ccco1	-0.6	37.7*	16.9	16.4	15.0	14.3
O=C1CN(C(=O)COC(=O)CCC(=O)c2ccc(Cl)cc2)c2ccccc2N1	-0.4	x	6.2	-8.3	-2.5	0.1
COc1ccc2[nH]c(=O)c(CN(C(=O)c3ccco3)C3CCCCC3)cc2c1	-2.1	26.1*	18.2	-8.5	9.8	5.9
CC(c1ccco1)N(C(=O)c1ccccc1F)c1ccccn1 (stereo unspecified)	-1.7	-14.5	12.8	10.9	5.1	12.7
Cc1cc(Nc2cccc(F)c2)nc(NCc2ccccc2)n1	6.7	71.7*	-8.4	15.2	15.9	-6.4
CSc1ncccc1C(=O)OCC(=O)Nc1ccc2c(c1)OCO2	-3.4	12.7	-15.8	-11.5	7.8	12.5
COc1ccc(C2/C=C\CN(C(=O)Nc3ccccc3)CC(=O)N2Cc2ccc(F)cc2)cc1 (stereo unspecified)	-4.2	3.2	17.5	-0.6	17.4	-12.1
O=C(NCc1ccccc1)c1ccc(CS(=O)(=O)Cc2ccccc2F)o1	-1.8	1.8	8.7	-0.9	7.7	4.8
NC(=O)CSC1=Nc2ccccc2C2=NC(CC(=O)NCc3cccs3)C(=O)N12 (stereo unspecified)	1.0	-3.8	9.2	1.9	-4.4	-1.5
C[C@H](NC(=O)c1ccccc1Cl)C(=O)OC(C(=O)Nc1cc(C(F)(F)F)ccc1Cl)c1ccccc1 (stereo partly specified)	6.7	35.4*	17.1	13.7	7.0	-4.3
Cc1csc(SCC(=O)Nc2nnc(C)s2)n1	1.3	7.6	1.7	-11.8	13.6	12.0
O=C(Nc1ncccc1O)c1cccc(S(=O)(=O)N2CCc3ccccc32)c1	2.2	34.0*	33.1	24.2	6.1	31.5
CC(=O)NC(c1cc(Cl)c2cccnc2c1O)C(C)C (stereo unspecified)	3.0	x	22.7	-21.7	22.4	25.1
Cc1cc(Nc2ccccc2)nc(NCc2ccccc2)n1	1.3	41.7	1.8	21.5	35.8	14.2
COc1cc(OC)c(-c2nnc(-c3ccc(OC)c(OC)c3OC)o2)cc1OC	-3.0	45.5	16.5	9.6	11.6	3.5
COc1ccc(-c2cc(C)nc3c(-c4ccccc4)cnn23)cc1	99.6*	6.4	x	x	x	x
NC(=O)c1c(NC(=O)CN2C(=O)NC(Cc3ccccc3)C2=O)sc2c1CCC2 (stereo unspecified)	2.7	41.9*	8.2	-0.7	0.9	5.7
Cc1ccccc1-c1noc(-c2ccccc2C(=O)NCc2ccco2)n1	0.4	38.7*	-3.2	-25.6	32.6	7.2
Cc1ccc(S(=O)(=O)NC(CC(C)C)C(=O)N2CCCCCCC2)cc1 (stereo unspecified)	-0.3	x	37.3	15.7	15.3	44.4
Cc1ccccc1Nc1cc(C)c2c(O)cccc2n1	0.8	56.0*	12.2	15.6	29.6	16.0
CCN1C(=O)[C@H]2[C@@H](c3ccc(C)cc3)N3C(=O)N(c4cccc(Br)c4)C(=O)[C@@]3(Cc3ccccc3)[C@H]2C1=O	13.3*	x	4.5	3.7	2.6	14.2
CN1CCc2cccc3c2[C@@H]1Cc1ccc(O)c(O)c1-3	-3.4	86.3*	20.9	15.4	47.3	9.6
